Measured values as given in the supplement of paper PMC10042075.
“And” between values parts separate entries of the source, which are not always exact repeats. Identical values can stand only once. Counter-ions that a name gives are not always drawn. ± gives the standard deviation of the averaged measurements.

Tested on: LASCPC-01
Assay: cell viability relative to DMSO control (fraction); higher = less growth inhibition (more viable cells)
Settings: 2 µM; 72 h
Description: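 High-throughput single-dose screen in the LASCPC-01 NEPC cell line in 384-well plates. Cells were treated with each compound at 2 µM for 72 h, and viability was read by CellTiter-Glo luminescence. Values are normalised to the DMSO control (compound/DMSO) from three replicates; only the 5-HT-related subset of the 7315-compound library is given.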

Row | Structure (SMILES) | cell viability
1 | CC(C)(C)c1ccc(CN2CCN(C(c3ccccc3)c3ccc(Cl)cc3)CC2)cc1 (stereo not given) [Buclizine HCl] | 0.896
2 | Cc1[nH]cnc1CN1CCc2c(c3ccccc3n2C)C1=O [Alosetron hydrochloride] | 1.11
3 | COc1ccccc1N1CCN(CCCNc2cc(=O)n(C)c(=O)n2C)CC1 [Urapidil HCl] | 0.425
4 | CN(C)CCC[C@@]1(c2ccc(F)cc2)OCc2cc(C#N)ccc21 [Escitalopram Oxalate] | 0.982
5 | COc1ccccc1N1CCN(CCN2C(=O)CC3(CCCC3)CC2=O)CC1 | 0.815
6 | CN1CCN(c2cc3c(nn2)Oc2ccccc2N3C)CC1 [Azaphen] | 0.951
7 | Cc1nc2sccn2c(=O)c1CCN1CCC(=C(c2ccc(F)cc2)c2ccc(F)cc2)CC1 [Ritanserin] | 0.989
8 | O=C(O[C@@H]1C[C@@H]2C[C@H]3C[C@H](C1)N2CC3=O)c1c[nH]c2ccccc12 [Dolasetron mesylate hydrate] | 1.07
9 | O=C1[C@H]2CCCC[C@H]2C(=O)N1CCCCN1CCN(c2nsc3ccccc23)CC1 [Perospirone] | 0.997
10 | CN1CCCCC1CCN1c2ccccc2Sc2ccc([S+](C)[O-])cc21 (stereo not given) [Mesoridazine Besylate] | 1.07
11 | Cn1cc(C(=O)OCC2CCN(CCNS(C)(=O)=O)CC2)c2ccccc21 | 0.959
12 | Cc1ccc(C(=O)Oc2ccc(C(CN(C)C)C3(O)CCCCC3)cc2)cc1 (stereo not given) [Ansofaxine hydrochloride] | 0.931
13 | O=C1NCCN1CCN1CCC(c2cn(-c3ccc(F)cc3)c3ccc(Cl)cc23)CC1 [Sertindole] | 0.499
14 | CN[C@H]1CC[C@@H](c2ccc(Cl)c(Cl)c2)c2ccccc21 [Sertraline HCl] | 0.833
15 | CN1CCN(c2nc3cc(C(F)(F)F)ccc3n3cccc23)CC1 | 0.521
16 | O=C1CC2(CCCC2)CC(=O)N1CCCCN1CCN(c2ncccn2)CC1 [Buspirone HCl] | 1.02
17 | COCCCN1CCC(NC(=O)c2cc(Cl)c(N)c3c2OCC3)CC1 [Prucalopride] | 0.922
18 | CC(CN(C)C)CN1c2ccccc2CCc2ccccc21 (stereo not given) [Trimipramine maleate] | 1.01
19 | O=c1n(CCCN2CCN(c3cccc(Cl)c3)CC2)nc2ccccn12 [Trazodone hydrochloride] | 1.04
20 | Cn1ccc2cc(NC(=O)Nc3cccnc3)ccc21 | 1.03

Row | Structure (SMILES) | cell viability
21 | O=C1CC2(CCCC2)CC(=O)N1CCCCN1CCN(c2ncccn2)CC1 [Buspirone hydrochloride] | 1.08
22 | CNc1cc(NS(=O)(=O)c2ccc(N)cc2)nc(NC)n1 [Ro 04-6790 dihydrochloride] | 1.03
23 | Cc1cc2c(cc1Cl)N(C(=O)Nc1cccc3ncccc13)CC2 | 0.693
24 | CC(C)COc1ccc(CNC(=O)N(Cc2ccc(F)cc2)C2CCN(C)CC2)cc1 [Pimavanserin tartrate] | 0.514
25 | CNCCC(Oc1ccc(C(F)(F)F)cc1)c1ccccc1 (stereo not given) [Fluoxetine] | 0.892 ± 0.41
26 | O=c1c(-c2ccc(O)cc2)coc2c([C@@H]3O[C@H](CO)[C@@H](O)[C@H](O)[C@H]3O)c(O)ccc12 [Puerarin] | 0.989
27 | CCN1CCN(c2cc(-c3ccc(F)cc3)c3c(n2)CCCCCC3)CC1 [Blonanserin] | 0.776
28 | CN1[C@@H]2CC[C@H]1C[C@@H](OC(=O)c1c[nH]c3ccccc13)C2 [Tropisetron] | 1.01
29 | CC(C)COc1ccc(CNC(=O)N(Cc2ccc(F)cc2)C2CCN(C)CC2)cc1 [Pimavanserin] | 0.72
30 | COc1ccccc1N1CCN(CCCNc2cc(=O)n(C)c(=O)n2C)CC1 [Urapidil] | 1.18
31 | CN1C2CCCC1CC(NC(=O)c1nn(C)c3ccccc13)C2 (stereo not given) [Granisetron hydrochloride] | 0.955
32 | O=C1c2cccc3c2[C@H](CCC3)CN1[C@@H]1CN2CCC1CC2 [Palonosetron hydrochloride] | 0.935
33 | OC(CN1CCN(c2cccc(Cl)c2)CC1)C(c1ccccc1)c1ccccc1 (stereo not given) | 0.778
34 | N[C@@H](Cc1c[nH]c2ccc(O)cc12)C(=O)O [5-Hydroxy-L-tryptophan] | 1.04
35 | COc1cc(/C=C/C(=O)NCCn2c(C(F)(F)F)cc3ccccc32)cc(OC)c1OC | 0.968
36 | COc1ccccc1N1CCN(CCN(C(=O)C2CCCCC2)c2ccccn2)CC1 | 0.987 and 1.03
37 | COc1cc(N)c(Cl)cc1C(=O)NC1CCN(CCCOc2ccc(F)cc2)CC1OC (stereo not given) [Cisapride] | 0.803
38 | CN1CCC(=C2c3ccccc3CCc3sccc32)CC1 [Pizotifen] | 0.586
39 | CCCCN1CCC(CNC(=O)c2c3n(c4ccccc24)CCCO3)CC1 [Piboserod] | 1.21
40 | O=S(=O)(c1ccccc1)c1cnc2c(N3CCNCC3)cccc2c1 | 0.879
